Measurements reported in PubChem BioAssay (Tox21).
Records with an inconclusive call do not appear. Where a call stands in place of a potency, no number is given. Where a structure was tested more than once in an assay, its records may differ in their call. Calls of active or inactive are those of the source. Unless noted, calls follow the shape of the dose curve; as a rule, active = well fitted curve in the direction sought with a large enough effect in the repeat runs; inconclusive = weak or mixed curves; inactive = no such curve, though single readings can be large; an effect the other way counts as inactive or inconclusive.

Test: qHTS assay to identify small molecule HDAC inhibitors - cell viability counter screen (AID 1259365); also: nearly all actives have a fitted effect of over 50% in size
Details: HCT-116 viability, CellTiter-Glo ATP luminescence, 2 h; series mostly up to 92.4 µM
How it was run: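 Counter screen in wild-type HCT-116 cells: compounds dissolved in DMSO are pin-transferred onto overnight-plated cells and left 2hr at 37C. ATP-based CellTiter-Glo luminescence then measures viable cells.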

| Structure (SMILES) | Potency |
| --- | --- |
| COc1ccc(OC(F)(F)F)cc1CN[C@H]1CCCN[C@H]1c1ccccc1 | inactive |
| CCCC[P+](CCCC)(CCCC)CCCC | inactive |
| C1CCC(C(CC2CCCCN2)C2CCCCC2)CC1 (centres undefined) | inactive |
| O=c1[nH]cc(F)c(=O)[nH]1 | inactive |
| OC[C@H]1O[C@H](O[C@]2(CCl)O[C@H](CCl)[C@@H](O)[C@@H]2O)[C@H](O)[C@@H](O)[C@H]1Cl | inactive |
| Cn1c(=O)c2c(ncn2C)n(C)c1=O | inactive |
| F[B-](F)(F)F | inactive |
| CC(=O)C(=O)O | inactive |
| COc1cccc(O)c1O | inactive |
| CCCCC(CC)C(=O)O (centres undefined) | inactive |
| CC(O)(P(=O)(O)O)P(=O)(O)O | inactive |
| Nc1ccc([N+](=O)[O-])cc1O | inactive |

Test: qHTS assay to identify small molecule agonists of the sonic hedgehog signaling (Shh) pathway - cell viability counter screen (AID 1259366); also: nearly all actives have a fitted effect of over 50% in size; also: potency is read from the fitted curve at half-maximal effect
Details: NIH/3T3 Gli1-Luc viability, CellTiter-Fluor, 24 h; series mostly up to 92.4 µM
How it was run: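 Cells are plated at 2,000 per well and left 4hr at 37C, 5% CO2 before compound addition. After 23hr of treatment, CellTiter-Fluor reagent is added for 1hr at 37C and fluorescence is measured.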

| Structure (SMILES) | Potency |
| --- | --- |
| COc1ccc(OC(F)(F)F)cc1CN[C@H]1CCCN[C@H]1c1ccccc1 | 48.6 µM (active) |
| CCCC[P+](CCCC)(CCCC)CCCC | inactive |
| Oc1ccccc1 | inactive |
| C1CCC(C(CC2CCCCN2)C2CCCCC2)CC1 (centres undefined) | 13.3 µM (active) |
| O=c1[nH]cc(F)c(=O)[nH]1 | inactive |
| Nc1ccc(O)c([N+](=O)[O-])c1 | 43.3 µM (active) |
| CN1CCC[C@H]1c1cccnc1 | inactive |
| OC[C@H]1O[C@H](O[C@]2(CCl)O[C@H](CCl)[C@@H](O)[C@@H]2O)[C@H](O)[C@@H](O)[C@H]1Cl | inactive |
| Cn1c(=O)c2c(ncn2C)n(C)c1=O | inactive |
| CC1(C)S[C@@H]2[C@H](NC(=O)[C@H](N)c3ccccc3)C(=O)N2[C@H]1C(=O)O | inactive |
| F[B-](F)(F)F | inactive |
| O=C(Nc1ncc([N+](=O)[O-])s1)c1cccs1 | inactive |
| Cc1ccc(S(=O)(=O)O)cc1 | inactive |
| CC(=O)C(=O)O | inactive |
| C/C=C/C=C/C(=O)O | inactive |
| COc1cccc(O)c1O | 63.5 µM (active) |
| O=C1c2c(O)cccc2Cc2cccc(O)c21 | inactive |
| CN[C@H]1CC[C@@H](c2ccc(Cl)c(Cl)c2)c2ccccc21 | inactive |
| O=C1O[C@H]([C@@H](O)CO)C(O)=C1O | inactive |
| CCCCC(CC)C(=O)O (centres undefined) | inactive |
| C[C@](N)(Cc1ccc(O)c(O)c1)C(=O)O | inactive |
| COc1ccc(CN(CCN(C)C)c2ccccn2)cc1 | inactive |
| CCN(Cc1c(F)cccc1Cl)c1c([N+](=O)[O-])cc(C(F)(F)F)cc1[N+](=O)[O-] | inactive |
| CC(O)(P(=O)(O)O)P(=O)(O)O | inactive |
| Nc1ccc([N+](=O)[O-])cc1O | 30.6 µM (active) |
| NS(=O)(=O)O | inactive |

Test: qHTS assay to identify small molecule antagonists of the sonic hedgehog signaling (Shh) pathway - cell viability counter screen (AID 1259367); also: nearly all actives have a fitted effect of over 55% in size; also: potency is read from the fitted curve at half-maximal effect
Details: NIH/3T3 Gli1-Luc viability, CellTiter-Fluor, 24 h; series mostly up to 92.4 µM
How it was run: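 Cells: 3T3 Gli1-Luc, 2,000/well, 4 hr pre-incubation. Compounds in DMSO, then conditioned medium. Incubation 24 hr, 37C, 5% CO2. CellTiter-Fluor at 23 hr, 1 hr, fluorescence.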

| Structure (SMILES) | Potency |
| --- | --- |
| COc1ccc(OC(F)(F)F)cc1CN[C@H]1CCCN[C@H]1c1ccccc1 | 61.1 µM (active) |
| CCCC[P+](CCCC)(CCCC)CCCC | inactive |
| Oc1ccccc1 | inactive |
| O=c1[nH]cc(F)c(=O)[nH]1 | inactive |
| Nc1ccc(O)c([N+](=O)[O-])c1 | 30.6 µM (active) |
| CN1CCC[C@H]1c1cccnc1 | inactive |
| OC[C@H]1O[C@H](O[C@]2(CCl)O[C@H](CCl)[C@@H](O)[C@@H]2O)[C@H](O)[C@@H](O)[C@H]1Cl | inactive |
| Cn1c(=O)c2c(ncn2C)n(C)c1=O | 55.1 µM (active) and inactive |
| CC1(C)S[C@@H]2[C@H](NC(=O)[C@H](N)c3ccccc3)C(=O)N2[C@H]1C(=O)O | inactive |
| F[B-](F)(F)F | inactive |
| Cc1ccc(S(=O)(=O)O)cc1 | inactive |
| CC(=O)C(=O)O | inactive |
| C/C=C/C=C/C(=O)O | inactive |
| COc1cccc(O)c1O | 56.6 µM (active) |
| O=C1c2c(O)cccc2Cc2cccc(O)c21 | inactive |
| CN[C@H]1CC[C@@H](c2ccc(Cl)c(Cl)c2)c2ccccc21 | inactive |
| O=C1O[C@H]([C@@H](O)CO)C(O)=C1O | inactive |
| CCCCC(CC)C(=O)O (centres undefined) | inactive |
| C[C@](N)(Cc1ccc(O)c(O)c1)C(=O)O | inactive |
| COc1ccc(CN(CCN(C)C)c2ccccn2)cc1 | inactive |
| CCN(Cc1c(F)cccc1Cl)c1c([N+](=O)[O-])cc(C(F)(F)F)cc1[N+](=O)[O-] | inactive |
| CC(O)(P(=O)(O)O)P(=O)(O)O | inactive |
| Nc1ccc([N+](=O)[O-])cc1O | 24.3 µM (active) |
| NS(=O)(=O)O | inactive |

Test: qHTS assay to identify small molecule agonists of the sonic hedgehog signaling (Shh) pathway (AID 1259368; calls by dose curve;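 also: NIH/3T3-derived 3T3Gli1-Luc cells carrying a stable Gli1-driven firefly luciferase reporter; nearly all actives have a fitted effect of over 15% in size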)
Details: NIH/3T3 Gli1-Luc reporter, luciferase, 24 h, stronger effect = higher value; series mostly up to 92.4 µM
How it was run: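 A Gli1 transcriptional response element controlled firefly luciferase in 3T3Gli1-Luc cells. Compounds and a positive control were added 4 hr after plating, and cells were incubated a further 24 hr at 37 C before luminescence detection.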

| Structure (SMILES) | outcome |
| --- | --- |
| COc1ccc(OC(F)(F)F)cc1CN[C@H]1CCCN[C@H]1c1ccccc1 | inactive |
| CCCC[P+](CCCC)(CCCC)CCCC | inactive |
| Oc1ccccc1 | inactive |
| CC/C(=C(\c1ccccc1)c1ccc(OCCN(C)C)cc1)c1ccccc1 | inactive |
| C1CCC(C(CC2CCCCN2)C2CCCCC2)CC1 (centres undefined) | inactive |
| O=c1[nH]cc(F)c(=O)[nH]1 | inactive |
| Nc1ccc(O)c([N+](=O)[O-])c1 | inactive |
| CN1CCC[C@H]1c1cccnc1 | inactive |
| NC(=O)n1c(O)c(C(=O)c2cccs2)c2cc(Cl)ccc21 | inactive |
| OC[C@H]1O[C@H](O[C@]2(CCl)O[C@H](CCl)[C@@H](O)[C@@H]2O)[C@H](O)[C@@H](O)[C@H]1Cl | inactive |
| Cn1c(=O)c2c(ncn2C)n(C)c1=O | inactive |
| CC1(C)S[C@@H]2[C@H](NC(=O)[C@H](N)c3ccccc3)C(=O)N2[C@H]1C(=O)O | inactive |
| F[B-](F)(F)F | inactive |
| Cc1ccc(S(=O)(=O)O)cc1 | inactive |
| CC(=O)C(=O)O | inactive |
| C/C=C/C=C/C(=O)O | inactive |
| COc1cccc(O)c1O | inactive |
| O=C1c2c(O)cccc2Cc2cccc(O)c21 | inactive |
| CN[C@H]1CC[C@@H](c2ccc(Cl)c(Cl)c2)c2ccccc21 | inactive |
| O=C1O[C@H]([C@@H](O)CO)C(O)=C1O | inactive |
| CCCCC(CC)C(=O)O (centres undefined) | inactive |
| C[C@](N)(Cc1ccc(O)c(O)c1)C(=O)O | inactive |
| COc1ccc(CN(CCN(C)C)c2ccccn2)cc1 | inactive |
| CCN(Cc1c(F)cccc1Cl)c1c([N+](=O)[O-])cc(C(F)(F)F)cc1[N+](=O)[O-] | inactive |
| CC(O)(P(=O)(O)O)P(=O)(O)O | inactive |
| Nc1ccc([N+](=O)[O-])cc1O | inactive |
| NS(=O)(=O)O | inactive |
